Active and inactive are the calls of the source.

Experiment [1] has as its system Plasmodium falciparum Sir2 (PF13_0152, Sir2A). Briefly: Plasmodium falciparum Sir2A binding compounds – biochemical, small-molecule microarray, 635 nm fluorescence, primary screen (AID 1098).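 Also: score merges spot fluorescence intensity with its signal-to-noise ratio.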 The following applies: fluorescence 635 nm, higher = more signal.
The nature of experiment [2]: probe aDKK1 binding to arrayed compounds – biochemical, biotinylated probe, 635/667 nm fluorescence, primary screen (AID 1099).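 Also: score merges 667nm spot fluorescence with signal to noise across triplicate slides.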 The following applies: small-molecule microarray, higher = more signal.
Experiment [3] in a line: probe aCHRDL2 binding to arrayed compounds – biochemical, biotinylated probe, 635/667 nm fluorescence, primary screen (AID 1100). The following applies: small-molecule microarray, higher = more signal.
Experiment [4] can be described thus: change in splice reporter luminescence, either direction, cell-based, HEK293, spliceosome inhibition project, primary screen (AID 1101).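 Also: HEK293 cells carrying a splicing-competent luciferase reporter gene; test concentration not given here.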 The following applies: HEK293 splicing luciferase reporter, 24 h, higher = more signal, called active from +8 up or from −8 down. A general note: Reporter assays use an easily measured gene product as a stand-in for the process of interest.

Experiment [5] has as its target Fibroblast growth factor 10 (Homo sapiens) (UniProt O15520). In words: compounds binding fibroblast growth factor 10 – biochemical, small-molecule microarray, 635 nm fluorescence, primary screen (AID 1102). The following applies: FGF10 binding, fluorescence 635 nm, higher = more signal.
Experiment [6] relates to glycogen synthase kinase-3 (GSK3A per assay name; protocol says GSK3B). Briefly: compounds binding glycogen synthase kinase-3 – biochemical, small-molecule microarray, 635 nm fluorescence, GSK3A, primary screen (AID 1103). Also: the record names both GSK3A and GSK3B. The following applies: fluorescence 635 nm, higher = more signal.
Experiment [7] has as its target Epidermal growth factor receptor (Homo sapiens) (UniProt P00533). In words: compounds binding epidermal growth factor receptor – biochemical, small-molecule microarray, 635 nm fluorescence, primary screen (AID 1104).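 Also: score merges 667 nm emission intensity with spot signal to noise over triplicate slides.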 The following applies: EGFR binding, higher = more signal.
The target in experiment [8] is Follistatin-related protein 3 (Homo sapiens) (UniProt O95633). In words: compounds binding follistatin-related protein 3 – biochemical, small-molecule microarray, 635 nm fluorescence, primary screen (AID 1105).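 Also: score merges emission near 667 nm and signal to noise per printed spot across three slides.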 The following applies: FSTL3 binding, higher = more signal.
Experiment [9] addresses Dickkopf-related protein 1 (Homo sapiens) (UniProt O94907). Briefly: small molecules binding DKK1 protein – biochemical, small-molecule microarray, 635 nm fluorescence scan, primary screen (AID 1106).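 Also: score merges emission near 667 nm with signal to noise over three replicate slides.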 The following applies: higher = more signal.
The subject of experiment [10] is Inhibin beta A chain (activin A). In words: small molecules binding activin A – biochemical, small-molecule microarray, 635 nm fluorescence scan, primary screen (AID 1107).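 Also: mouse activin A protein probed at 4.33 µg/mL on printed slides; score merges bound-protein fluorescence near 667 nm with spot signal-to-noise.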 The following applies: INHBA, higher = more signal.
In experiment [11] the test system is Human papillomavirus type 1a protein E7 (residues 44-93). Briefly: small molecules binding HPV E7 44-93 – biochemical, small-molecule microarray, residues 44-93, 635 nm fluorescence, primary screen (AID 1108).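 Also: E7 fragment applied at 1 µg/mL in TBST for 1 h at 4 C; score combines spot fluorescence with its signal to noise ratio.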 The following applies: fluorescence 635 nm, higher = more signal.
Experiment [12] in a line: hepatitis C replication reporter changes, two-sided – Huh7 cells, luciferase reporter, HCV replication inhibitor project, primary screen (AID 1109).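 Also: huh7 hepatoma cells harbouring a luciferase neomycin HCV replicon reporter; luciferase luminescence as measure of HCV replicon replication; test concentration not given here.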 The following applies: Huh7 HCV replicon luciferase reporter, 48 h; higher = more signal.
The target of experiment [13] is Left-right determination factor 2 (Homo sapiens) (UniProt O00292). In words: small molecules binding LEFTY2 protein – biochemical, small-molecule microarray, 635 nm fluorescence scan, primary screen (AID 1110). The following applies: higher = more signal.
The target of experiment [14] is Calmodulin-1 (Homo sapiens) (UniProt P0DP23). Briefly: small molecules binding calmodulin-1 with EGTA – biochemical, small-molecule microarray, Cy5-labelled CALM1, profiling panel (AID 1111).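 Also: labelled calmodulin applied in Tris saline Tween buffer holding calcium plus EGTA and DTT.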 The following applies: Cy5-CALM1 binding fluorescence, higher = more signal.
Experiment [15] has the same target. In words: small molecules binding Ca-loaded calmodulin-1 – biochemical, small-molecule microarray, Cy5-labelled CALM1, plus calcium, artefact control for SMM control-protein annotation, profiling panel (AID 1112).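 Also: score merges spot fluorescence with signal to noise from triplicate slides.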 The following applies: Cy5-CALM1 binding fluorescence, higher = more signal.
A short description of experiment [16]: probe aWnt5a binding to arrayed compounds – biochemical, biotinylated probe, 635/667 nm fluorescence, primary screen (AID 1113).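 Also: score merges 667 nm fluorescence intensity with signal-to-noise per printed feature.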 The following applies: small-molecule microarray, higher = more signal.
Experiment [17] can be described thus: probe aShh binding to arrayed compounds – biochemical, biotinylated probe, 635/667 nm fluorescence, primary screen (AID 1114).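 Also: probe is biotin-labelled aShh protein from a stem cell growth factor screen; measures binding of labelled protein to compounds printed on the slide; score merges feature fluorescence at 667 nm with signal-to-noise.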 The following applies: small-molecule microarray, higher = more signal.
Experiment [18] in a line: probe aNog binding to arrayed compounds – biochemical, biotinylated probe, 635/667 nm fluorescence, primary screen (AID 1115).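 Also: probe is biotinylated aNog protein used at 0.15 µg/mL for 1 h at 4 C; z-score combines 667 nm fluorescence of each spot with its signal to noise.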 The following applies: small-molecule microarray, higher = more signal.
The target in experiment [19] is Torsin-1A-interacting protein 1 (Homo sapiens) (UniProt Q5JTV8). In words: compound microarray binding of lysate hLAP1 – cell lysate, small-molecule microarray, COS7 lysate, 635/667 nm fluorescence, primary screen (AID 1116). The following applies: 635 nm fluorescence, higher = more signal.
Experiment [20] concerns the target Alpha-bungarotoxin (Bungarus multicinctus) (UniProt P60615). In words: compounds binding labelled alpha-BTX control protein – biochemical, small-molecule microarray, Alexa647 label, 635/667 nm fluorescence, artefact control for SMM control protein annotation, profiling panel (AID 1117). The following applies: alpha-BTX-A647 binding fluorescence, higher = more signal.

Chain of Torsin-1A-interacting protein 1 (Homo sapiens) (Q5JTV8 whole entry, looked up): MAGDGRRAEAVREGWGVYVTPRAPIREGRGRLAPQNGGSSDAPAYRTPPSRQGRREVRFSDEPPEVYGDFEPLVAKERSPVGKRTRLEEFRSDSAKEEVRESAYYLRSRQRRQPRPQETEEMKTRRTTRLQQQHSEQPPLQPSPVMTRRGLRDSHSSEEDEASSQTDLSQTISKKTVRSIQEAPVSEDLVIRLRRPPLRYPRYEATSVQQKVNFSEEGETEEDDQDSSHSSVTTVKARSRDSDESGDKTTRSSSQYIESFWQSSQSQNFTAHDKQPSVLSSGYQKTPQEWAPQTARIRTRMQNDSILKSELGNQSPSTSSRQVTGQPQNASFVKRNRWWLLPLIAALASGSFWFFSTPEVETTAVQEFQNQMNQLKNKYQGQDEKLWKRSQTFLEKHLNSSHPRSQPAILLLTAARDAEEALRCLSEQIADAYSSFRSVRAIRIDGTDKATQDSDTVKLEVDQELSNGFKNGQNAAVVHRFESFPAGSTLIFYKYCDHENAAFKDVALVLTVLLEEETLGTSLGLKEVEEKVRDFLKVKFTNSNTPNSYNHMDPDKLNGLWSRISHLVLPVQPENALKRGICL
Chain of Left-right determination factor 2 (Homo sapiens) (O00292 whole entry, looked up): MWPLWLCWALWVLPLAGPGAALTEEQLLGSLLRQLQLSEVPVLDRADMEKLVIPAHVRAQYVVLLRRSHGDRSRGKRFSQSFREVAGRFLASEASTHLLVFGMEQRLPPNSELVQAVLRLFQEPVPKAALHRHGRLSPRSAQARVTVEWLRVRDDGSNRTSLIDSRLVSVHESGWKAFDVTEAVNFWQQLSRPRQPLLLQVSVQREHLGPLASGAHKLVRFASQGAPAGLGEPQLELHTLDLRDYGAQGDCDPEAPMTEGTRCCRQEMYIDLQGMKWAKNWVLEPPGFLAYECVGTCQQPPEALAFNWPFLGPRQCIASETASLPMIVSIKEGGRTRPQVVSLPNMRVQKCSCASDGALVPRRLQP
Chain of Alpha-bungarotoxin (Bungarus multicinctus) (P60615 whole entry, looked up): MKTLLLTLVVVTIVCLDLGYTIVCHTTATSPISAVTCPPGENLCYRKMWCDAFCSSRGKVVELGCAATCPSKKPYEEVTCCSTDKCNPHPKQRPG
Chain of Epidermal growth factor receptor (Homo sapiens) (P00533 whole entry, looked up): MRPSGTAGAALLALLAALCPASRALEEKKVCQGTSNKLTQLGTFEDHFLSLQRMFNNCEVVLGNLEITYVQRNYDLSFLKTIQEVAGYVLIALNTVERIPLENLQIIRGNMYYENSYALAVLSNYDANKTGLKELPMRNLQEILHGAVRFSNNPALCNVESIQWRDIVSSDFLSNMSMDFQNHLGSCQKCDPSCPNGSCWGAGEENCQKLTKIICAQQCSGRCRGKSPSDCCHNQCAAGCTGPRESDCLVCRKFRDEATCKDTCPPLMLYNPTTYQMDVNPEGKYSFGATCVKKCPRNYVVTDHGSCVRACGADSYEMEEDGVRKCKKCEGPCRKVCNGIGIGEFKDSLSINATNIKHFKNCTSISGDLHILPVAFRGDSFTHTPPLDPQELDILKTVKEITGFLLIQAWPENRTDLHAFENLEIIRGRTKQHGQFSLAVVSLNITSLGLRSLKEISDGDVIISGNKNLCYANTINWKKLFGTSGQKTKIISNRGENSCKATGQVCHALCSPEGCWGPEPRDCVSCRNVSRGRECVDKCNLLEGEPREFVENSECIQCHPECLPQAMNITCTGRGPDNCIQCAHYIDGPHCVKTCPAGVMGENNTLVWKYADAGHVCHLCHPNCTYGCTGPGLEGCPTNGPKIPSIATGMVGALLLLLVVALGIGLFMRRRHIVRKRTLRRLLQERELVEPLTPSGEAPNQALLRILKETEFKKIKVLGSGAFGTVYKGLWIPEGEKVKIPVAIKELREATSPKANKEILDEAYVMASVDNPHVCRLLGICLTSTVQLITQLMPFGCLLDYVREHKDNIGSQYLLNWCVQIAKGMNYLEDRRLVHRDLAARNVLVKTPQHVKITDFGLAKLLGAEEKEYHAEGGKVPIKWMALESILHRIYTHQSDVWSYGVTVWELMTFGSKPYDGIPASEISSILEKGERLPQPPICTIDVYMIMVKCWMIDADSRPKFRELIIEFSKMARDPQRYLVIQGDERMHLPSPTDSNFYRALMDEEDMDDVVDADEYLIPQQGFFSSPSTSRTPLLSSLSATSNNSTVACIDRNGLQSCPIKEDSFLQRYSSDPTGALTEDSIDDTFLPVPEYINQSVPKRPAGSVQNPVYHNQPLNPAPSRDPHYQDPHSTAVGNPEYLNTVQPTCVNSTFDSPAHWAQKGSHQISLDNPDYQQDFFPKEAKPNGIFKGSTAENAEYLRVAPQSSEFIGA
Chain of Follistatin-related protein 3 (Homo sapiens) (O95633 whole entry, looked up): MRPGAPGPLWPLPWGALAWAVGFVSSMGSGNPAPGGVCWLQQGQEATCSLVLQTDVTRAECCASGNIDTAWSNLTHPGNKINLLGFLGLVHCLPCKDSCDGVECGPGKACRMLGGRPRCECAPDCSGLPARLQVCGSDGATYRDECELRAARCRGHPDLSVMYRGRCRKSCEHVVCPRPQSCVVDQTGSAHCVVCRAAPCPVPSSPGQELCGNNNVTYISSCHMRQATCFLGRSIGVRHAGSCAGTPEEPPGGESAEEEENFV
Chain of Fibroblast growth factor 10 (Homo sapiens) (O15520 whole entry, looked up): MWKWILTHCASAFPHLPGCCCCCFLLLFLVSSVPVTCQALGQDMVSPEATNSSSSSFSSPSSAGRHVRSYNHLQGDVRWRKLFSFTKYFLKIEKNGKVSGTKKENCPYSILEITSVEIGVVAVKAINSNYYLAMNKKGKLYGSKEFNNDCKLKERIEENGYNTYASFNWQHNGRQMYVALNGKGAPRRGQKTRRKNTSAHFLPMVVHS
Chain of Dickkopf-related protein 1 (Homo sapiens) (O94907 whole entry, looked up): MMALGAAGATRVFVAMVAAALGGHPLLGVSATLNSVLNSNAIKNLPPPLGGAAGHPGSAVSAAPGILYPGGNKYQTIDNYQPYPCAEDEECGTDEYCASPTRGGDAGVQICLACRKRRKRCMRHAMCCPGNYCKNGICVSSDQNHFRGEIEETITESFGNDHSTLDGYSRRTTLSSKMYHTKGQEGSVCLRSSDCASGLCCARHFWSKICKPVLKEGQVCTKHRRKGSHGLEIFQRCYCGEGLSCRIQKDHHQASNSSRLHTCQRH

For `C#CCCCON=C1C[C@@H](O)[C@@H](O)[C@@H]2[C@@H]3C(=O)N(CCC(=O)OCC)C(=O)[C@@H]3CC[C@@H]12`, the composite z-score was -0.346 in [1]; 1.17 in experiment [2]; 1.51 in experiment [3]; -0.0714 in experiment [5]; -0.493 in experiment [6]; -0.905 in experiment [7]. The composite z-score in [8] was -0.911; in experiment [9] it was -0.908; in experiment [10], 0.459; in experiment [11], -0.58; in experiment [13], -0.174; in [14], -0.335. The composite z-score in experiment [15] was 0.0811; in [16], -0.0748; in [17], 0.246; in [18] it was 0.206; in experiment [19], -0.221; in [20] it was 1.04. The z-score was 0.907 (inactive) in experiment [4] and -2.78 in experiment [12].

On to `COc1ccc(COC(=O)NN=C2C[C@@H](O)[C@@H](O)[C@@H]3[C@@H]4C(=O)N(c5ccc(F)cc5F)C(=O)[C@@H]4CC[C@@H]23)cc1`, for which the composite z-score in experiment [1] was 0.911; in experiment [2], 0.262; in [3], 1.18; in experiment [5], -0.665; in [6], -1.53; in [7] it was -0.076. Further, the composite z-score in [8] was -0.267; in [9] it was -0.69; in [10] it was 0.532; in experiment [11], -0.0514; in [13], -0.151; in experiment [14], 0.0539. The composite z-score is -0.325 in [15]; -0.096 in [16]; -0.221 in experiment [17]; 0.041 in experiment [18]; 0.599 in experiment [19]; 0.626 in experiment [20]. Moreover, the z-score is 0.3 (inactive) in experiment [4] and -0.76 in [12].

In the case of `O=C1[C@H]2[C@H]3[C@H](O)[C@H](O)CC(=NOCc4ccccc4)[C@H]3CC[C@H]2C(=O)N1c1cccc(Oc2ccccc2)c1`, the composite z-score was 0.669 in experiment [1]; -0.421 in experiment [2]; -0.469 in experiment [3]; 0.787 in experiment [5]; 0.596 in experiment [6]; 0.349 in experiment [7]. Also, the composite z-score is 0.911 in experiment [8]; 0.487 in [9]; -0.0134 in experiment [10]; 0.934 in experiment [11]; 0.389 in [13]; 0.364 in experiment [14]. Further, the composite z-score was -0.177 in [15]; 0.0145 in experiment [16]; -0.16 in experiment [17]; -0.305 in [18]; 0.683 in experiment [19]; 0.684 in [20]. Further, the z-score in [4] is 0.639 (inactive); in [12] it was 0.162.

On to `CC(C)C[C@@H]1NC(=O)[C@H]2C[C@@H](C(=O)O)[C@@H](c3ccc(O)cc3)N2C1=O`, for which the composite z-score in [1] was 1.08; in experiment [2], 0.717; in experiment [3], 0.171; in experiment [5] it was 0.0112; in [6] it was 0.141; in experiment [7] it was -0.284. Further, the composite z-score in experiment [8] was 0.0204; in experiment [9], 0.63; in [10], 1.05; in experiment [11], 0.635; in [13] it was 0.0945; in experiment [14], -0.187. Also, the composite z-score in [15] was 0.131; in [16] it was -0.0704; in experiment [17], 0.0611; in experiment [18], -0.144; in experiment [19], 0.588; in experiment [20], 2.19. The z-score is -0.0559 (inactive) in experiment [4] and 3.51 in [12].

As for `CCc1cccc(NC(=O)O[C@H]2[C@H](OC(=O)Nc3ccc4c(c3)OCO4)[C@@H](OC(=O)Nc3ccc4c(c3)OCO4)[C@@H](OC)O[C@@H]2CO)c1`, the composite z-score was 0.402 in experiment [1]; -0.144 in [2]; -0.0627 in [3]; 1.38 in experiment [5]; 1.35 in experiment [6]; 0.446 in [7]. Moreover, the composite z-score in [8] is 1.32; in [9], 0.583; in [10], 0.863; in experiment [11], 1.4; in experiment [13], 0.645; in experiment [14], 0.779. Moreover, the composite z-score in experiment [15] is -1.12; in experiment [16], 0.0136; in experiment [17] it was 0.214; in experiment [18], -0.229; in [19], 0.577; in experiment [20] it was 0.545. Moreover, the z-score in [4] is -0.637 (inactive); in experiment [12], -0.717.

Consider `CC(CCN1CCCCc2nc(C)c(C)cc21)=NOC(C)CN1CCCc2nc(C)c(C)cc21` (stereo not given), for which the composite z-score in experiment [1] was 1.53; in experiment [2], 0.699; in experiment [3], -0.324; in [5] it was 1.35; in experiment [6], 1.32; in [7], 1.56. Further, the composite z-score in experiment [8] amounted to 1.47; in experiment [9] it was 1.05; in [10] it was 1.5; in experiment [11], 1.2; in experiment [13] it was 1.12; in experiment [14], 1.09. The composite z-score in experiment [15] is -0.573; in experiment [16], 0.298; in experiment [17], 1.25; in experiment [18], 0.578; in [19] it was 1.13; in experiment [20] it was 2.07. Further, the results for the z-score in experiment [4] and in [12] were 0.506 (inactive) and -0.974, respectively.

The values above are taken from PubChem BioAssay.
